In article PMC5540273 (PLoS ONE, 2017):

Tested on: T1, PYK2
T1 construct: gene PTK2B
Conditions: concentration: 1 μM, replicates: in singlicate; n = 1
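Further: KINOMEscan kinase panel screen.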

| SMILES | %Inh [%] |
| --- | --- |
| COC(=O)Nc1nc2cc(Oc3ccc(NC(=O)Nc4cc(C(F)(F)F)ccc4F)cn3)ccc2[nH]1.Cl.Cl [GW681170] | 16 |
| Fc1ccc(-c2ncn(C3CCNCC3)c2-c2ccnc(Oc3ccc(-c4ccccc4)cc3)n2)cc1 [SB-245391] | 80 |
| Cc1ccc(C)c(NC(=O)NC2CCN(c3ccnc(Nc4ccc(F)cc4)n3)C2)c1 (stereo not shown) [GSK1379720] | 19 |
| CSc1cccc2c(-c3ccncn3)c(-c3ccc(F)cc3)nn12 [GW514786] | 0 |
| Oc1cc(Nc2ccnc3cc(I)ccc23)ccc1F [GW552771] | 25 |
| Cc1ccc(S(=O)(=O)Nc2ccc(Nc3nccc(Nc4cccc5[nH]ncc45)n3)cc2)cc1 [GSK581271] | 12 |
| COc1cccc(-c2ccc3c(NC(=O)C4CC4)n[nH]c3n2)c1 [SB-710903] | 6 |
| O=C(Nc1cccc(-c2nn3ccccc3c2-c2ccnc(Nc3cccc(C(F)(F)F)c3)n2)c1)c1c(F)cccc1F [GSK292658] | 0 |
| Cl.Cl.NCC(NCc1ccc(-c2ccnc3[nH]ccc23)s1)c1ccccc1 (stereo not shown) [GSK1321565] | 9 |
| CCn1c(-c2nonc2N)nc2c(C#CC(C)(C)O)nc(OC[C@H](N)c3ccccc3)cc21 [GSK943949] | 7 |
| COCCOCCOc1cc2ncc3c4ccc(C#N)cc4[nH]c3c2cc1OC | 6 |
| Clc1ccc(-c2nn3ncccc3c2-c2ccnc(Nc3ccc4c(c3)OCCO4)n2)cc1 [GW829116] | 24 |
| COc1cccc(NC(=O)NC2CCN(c3ccnc(Nc4cc(OC)c(OC)c(OC)c4)n3)C2)c1 (stereo not shown) [GSK1379763] | 4 |
| COc1cccc(C(=O)Nc2cccc(Oc3ccc4nc(NC(=O)C5CC5)cn4n3)c2)c1 | 9 |
| CN(C)Cc1ccc(-c2ccc3c(Nc4ccc(Oc5ccccn5)cc4)ccnc3c2)o1 [GW567148] | 0 |
| Nc1ncc(-c2cccnc2)c2scc(-c3ccc4c(c3)CCN4C(=O)Cc3ccccc3)c12 [GSK683281] | 35 |
| COc1ccc(Nc2nccc(NCCNC(=O)c3cc4ccccc4s3)n2)cc1 [GSK1379896] | 0 |
| O=C(Nc1n[nH]c2nc(-c3ccc(O)cc3)ccc12)C1CC1 [SB-710363] | 26 |
| O=C(Nc1cccc(-c2nn3ccccc3c2-c2ccnc(Nc3cccc(F)c3)n2)c1)c1c(F)ccc(F)c1Cl [GSK357952] | 0 |

| SMILES | %Inh [%] |
| --- | --- |
| CN1CCN(Cc2cccc(-c3ccc4c(Nc5ccc(Oc6ccccc6)cc5)ccnc4c3)c2)CC1 [GW578342] | 0 |
| COc1cc(Nc2nccc(N3CCC(NC(=O)Nc4cccc(C(C)=O)c4)C3)n2)cc(OC)c1OC (stereo not shown) [GSK1379753] | 0 |
| c1ccc(Oc2ccc(Nc3ccnc4cc(-c5ccc(CNCCN6CCOCC6)o5)ccc34)cc2)nc1 [GW567145] | 0 |
| CC(C)c1nc(-c2cccc(NS(=O)(=O)c3c(F)cccc3F)c2F)c(-c2ccnc(Nc3ccc(N4CCOCC4)nc3)n2)s1 [GSK2008607] | 3 |
| C[C@@H](Oc1cc(-n2cnc3cc(-c4ccnc(NCCS(C)(=O)=O)c4)ccc32)sc1C(N)=O)c1ccccc1Cl [GSK907232] | 24 |
| Cn1cc(-c2[nH]c3cc(NC(=O)[C@H](N)C4CCCCC4)cc4c3c2C=NNC4=O)cn1 | 3 |
| CCS(=O)(=O)c1ccc(OC)c(Nc2nccc(-c3c(-c4cccc(NC(=O)c5c(F)cccc5F)c4)nn4ncccc34)n2)c1 [GSK326180] | 12 |
| Cl.NC(=O)c1cccc(Nc2nccc(Nc3ccc(Oc4c(Cl)cccc4Cl)c(Cl)c3)n2)c1 [GW659009] | 0 |
| Nc1ncc(-c2ccc3nccc(-c4ccncc4)c3c2)cc1S(=O)(=O)N1CCOCC1 [GSK1627798] | 21 |
| Cn1cc(-c2ccc3c(c2)CCN3C(=O)Cc2cccc(Cl)c2)c2c(N)ncnc21 [GSK2606590] | 4 |
| CC(C)(C)c1ccc2nccc(Nc3cccc(O)c3)c2c1 [GW856795] | 0 |
| CC(=O)Nc1nc2cnc(Nc3cc(NC(=O)c4cccc(C5(C#N)CC5)c4Cl)ccc3C)nc2s1 | 20 |
| COc1cc(Nc2nccc(N3CCC(NC(=O)c4cc5ccccc5s4)C3)n2)cc(OC)c1OC (stereo not shown) [GSK1379760] | 0 |
| Cc1occc1-c1ncc(OC[C@@H](N)Cc2c[nH]c3ccccc23)cc1-c1ccc2[nH]nc(C)c2c1.O=C(O)C(F)(F)F [GSK682037] | 49 |
| C[C@@H]1CC[C@@H](C(=O)Nc2ccccc2)CN1c1cc(-c2ccc3c(N)n[nH]c3c2)nc(N)n1 [GSK2286062] | 3 |
| CCn1c(-c2nonc2N)nc2c(C#CC(C)(C)O)ncc(OCCCCN)c21.O=C(O)C(F)(F)F.O=C(O)C(F)(F)F [GSK507274] | 0 |
| O=c1[nH]cc(-c2ccc(N3CCOCC3)cc2)c2sc(-c3cn[nH]c3)cc12 [GSK2276055] | 0 |
| COc1cccc(C2=C(Nc3ccc(Cl)c(C(=O)O)c3)C(=O)NC2=O)c1 [SB-390769] | 0 |
